Most compounds without a hit are left out; they make up all but 7.8% or so of the library.
LASV entry inh = inhibitors of Lassa virus binding or cell entry; Potency, µM (highest dose often 37.9 µM), hits mostly inhibitors; Lassa virus pseudotype entry inhibition, cell reporter; hit rate 1.2% among 300,000; calls by dose curve; tested in HEK293 cells; note: nearly all actives have a fitted effect of over 50% in size
Vaccinia mCherry = inhibitors of vaccinia virus infection (mCherry reporter signal) | Vaccinia virus mCherry reporter infection, fluorescence | Potency, µM (series often up to 36.5 µM), most hits filed as inhibitors | hit rate 0.63% among 310,000 | AID 720579; calls by dose curve; tested in A549 cells; note: nearly all actives have a fitted effect of over 35% in size
Vaccinia Venus = inhibitors of vaccinia virus (Venus reporter). Vaccinia virus Venus reporter expression, fluorescence. Potency, µM (series often up to 36.5 µM), actives largely listed as inhibitors. hit rate 0.46% among 330,000. AID 720580; calls by dose curve; tested in A549 cells; note: nearly all actives have a fitted effect of over 30% in size
HCV inhibitor = blocks hepatitis C virus. Potency, µM (series often up to 41.8 µM), most hits filed as inhibitors. Huh7.5.1 HCVcc-Cre infection, luciferase reporter, 44 h. AID 651820. hit rate 3.4% among 340,000; active = well fitted inhibition curve with a large enough effect; inconclusive = small, poorly fitted or top-dose-only effect, or another doubt; inactive = no such curve, though single readings can be large or run the other way
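Antiviral activity was scored by luciferase reporter output from cells infected with HCVcc-Cre (~0.5 moi) in presence of compound, 44 h infection period, cells seeded 1,000/well 4 h prior.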
HCMV inh = inhibitors of human cytomegalovirus; HFF cells, HCMV-luciferase reporter, 72 h; hits give low values; activity change, negative = inhibition, % at 57.5 µM; hit rate 4.5% among 410,000; in the data active = activity change below about -60%; inconclusive = no clear call, values can overlap the other calls; inactive = above about -39%
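Inhibition of viral replication was scored as loss of reporter luminescence in HFFs infected with HCMV-luciferase (MOI 1 PFU/cell) for 72 h; compounds tested at 2 doses, normalized to buffer and Salinomycin controls.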
MARV entry inh = inhibitors of Marburg virus binding or cell entry; Potency, µM (top dose mostly 37.8 µM), hits mostly inhibitors; hit rate 1.8% among 300,000; Marburg virus pseudotyped entry inhibition, cell reporter; calls by dose curve; tested in HEK293 cells
Numbers stand for hits; n = inactive; u = inconclusive; x = not tested or not shown; [ ] = remark or other dose.

SMILES | LASV entry inh | Vaccinia mCherry | Vaccinia Venus | HCV inhibitor | HCMV inh | MARV entry inh
Cc1ccc(-c2ccc(C(=O)NCc3ccccc3)o2)c2ccccc12 | 6.5µM | n | n | u | n | n
Cc1ccccc1OCc1nnc(SCc2cc(=O)[nH]c3ccccc23)n1-c1ccccc1 | n | u | u | n | u | u
COc1ccc(CCNC(=O)C2CC2)cc1 | n | n | n | n | n | n
O=S(=O)(c1ccc(Cl)cc1)c1snnc1-c1ccccc1 | u | u | u | 13µM | -104 | 16µM
CCOC(=O)c1cccc(NC(=O)C2CCN(S(=O)(=O)c3ccc4c(c3)oc(=O)n4C)CC2)c1 | n | n | n | x | -103 | n
C=CCn1c(C2CCCCC2)n[nH]c1=S | n | n | n | n | -97 | n
O=C(Cc1ccccc1[N+](=O)[O-])Nc1ccccc1C(=O)N1CCOCC1 | 10µM | n | n | n | n | n
O=C(NCc1noc2ccccc12)N1CCN(c2ccccc2)CC1 | n | n | n | x | n | x
COc1ccccc1OCC(=O)Nc1ccc(S(=O)(=O)N2CCCCCC2)cc1 | n | n | n | 1.6µM | n | u
Cc1ccccc1Cn1c(Oc2ccccc2F)nc2c1c(=O)n(C)c(=O)n2C | n | n | n | x | n | x
O=C(Nc1ccc(Cl)c(-c2nc3ccccc3o2)c1)c1ccc(-c2cccc([N+](=O)[O-])c2)o1 | n | n | n | x | -103 | n
Cc1cccc(Cn2cc(C(=O)Nc3ccc(F)c(C(F)(F)F)c3)ccc2=O)c1 | n | n[7.34 µM] | n[7.34 µM] | x | u | x
CCOC(=O)c1ccc(NC(=O)CCCc2nc(-c3cc(OC)c(OC)c(OC)c3)no2)cc1 | n | n | n | x | n | n
CCCC(=O)N1CCC1(C)C(=O)Nc1ccc(-n2cccc2)cc1 (stereo not drawn) | x | n | n | x | x | x
CCc1ccc(S(=O)(=O)Nc2cc(SCC(=O)O)c(O)c3ccccc23)cc1 | u | x | x | u | n | u
COc1cccc(OC)c1OCC(=O)Nc1ccc(S(=O)(=O)N2CCCC2)cc1 | x | x | x | 8.9µM | n | x
COC(=O)/C=C/c1sc2nc(C)cc(C)c2c1N=CN(C)C | n | n | n | n | -68 | u
O=C(N/N=C/c1sc(=O)n(-c2ccccc2)c1Cl)c1ccncc1 | n | n | n | u | -85.7 | u
CC(C)(C)c1ccc(NC(=O)c2cc(C3CCCN(S(=O)(=O)c4cccc5cccnc45)C3)on2)cc1 (stereo not drawn) | x | n | n | x | -86 | x
COc1cc2c(c(OC)c1OC)-c1ccc(O)c(=O)cc1[C@@H](NC(C)=O)CC2 | x | n | n | n | n | x
COc1cccc(-c2cc3nc(-c4ccccc4)cc(N4CCN(C(=O)c5ccoc5)CC4)n3n2)c1 | x | u | u | x | -104 | x
Cc1nc(Nc2ccc(O)cc2)c2c3c(sc2n1)CCCC3 | u | 11.2µM | u | u | -75.9 | u
COc1cc2onc(C3CCN(C(=O)C(C)(C)C)CC3)c2cc1OC | x | x | x | x | n | x
CCCCC(=O)N1CCc2cc(OC)c(OC)cc2C1COc1ccc(OC)cc1 (stereo not drawn) | n | n | n | x | -98.3 | x
COc1cc(CN(C2CCCCC2C)S(=O)(=O)c2ccc(S(=O)(=O)NC3CC3)cc2)cc(OC)c1OC (stereo not drawn) | u | u | n | n | n | 10.3µM
SMILES | LASV entry inh | Vaccinia mCherry | Vaccinia Venus | HCV inhibitor | HCMV inh | MARV entry inh
CCN(CC)CCNC(=O)c1ccc(NC(=O)c2cccc(S(=O)(=O)N3CCc4ccccc43)c2)cc1 | n | u | n | u | u | 8.91µM
CCOC(=O)c1cc(-c2ccc(N3CCOCC3)cc2)nn1-c1ccccc1 | u | n | n | u | n | u
COc1cc(C(=O)N/N=C/c2sc(=O)n(-c3ccccc3)c2Cl)cc(OC)c1OC | u | u | u | u | u | n
CC1O[C@@H](O[C@@H]2C(O)C[C@H](O[C@@H]3C(O)C[C@@H](OC4CC[C@@]5(C)C6CC(O)[C@@]7(C)C(C8=CC(=O)OC8)CC[C@@]7(O)C6CC[C@@H]5C4)OC3C)OC2C)CC(O)[C@H]1O (stereo partly drawn) | x | 1µM | 1µM | x | x | x
CCn1cc(CNC(=O)c2ccc3nc(Cc4ccc(OC)cc4)oc3c2)cn1 | n | n | n | 10µM | -65.3 | n
NC(=O)NOCc1ccc(Cl)cc1Cl | u | n | n | n | n | n
COc1cc(C2C(C(=O)OC(C)C)=C(C)N=C3SCCC(=O)N32)ccc1OCc1ccccc1 (stereo not drawn) | n | n | n | x | n | u
